{"source": "PubChem BioAssay (EPA / NIEHS)", "note": "The source made the active and inactive calls. How the source made its calls: active means hit-call score of the fitted dose curve at least 0.9, where 1 is the maximum; inactive means score below 0.9.", "data": [{"read-out": "cysteine-aspartic acid protease (CASP8), CASP8 (gene 841)", "assay": "LTEA_HepaRG_CASP8: Life Technologies and Expression Analysis (LTEA) Assay for cysteine-aspartic acid protease (CASP8) using HepaRG (AID 2283480)", "details": "mRNA level, 48 h; actives raise or lower the signal", "protocol": "LTEA_HepaRG is a cell based, multiplexed-readout assay that uses HepaRG, a human liver cell line, with measurements taken at 48 hours after chemical dosing on a 96-well plate.LTEA_HepaRG_CASP8 is one of 102 assay component(s) measured in the LTEA HepaRG cell culture assay. It is a marker of Cell proliferation, survival, death.Data from the assay component LTEA_HepaRG_CASP8 was analyzed into 1 endpoint. This assay endpoint, LTEA_HepaRG_CASP8, was analyzed with bidirectional fitting relative to DMSO as the negative control and baseline of activity. Using a type of inducible reporter, measures of mRNA induction for gain or loss-of-signal activity can be used to understand regulation of transcription factor activity. To generalize the intended target to other relatable targets, this assay endpoint is annotated to the protease intended target family, where the subfamily is cysteine protease.\nA total of 1060 chemcials from the ToxCast library were tested in eight-point concentration-response experiments. Cell culture and cytotoxicity assays were conducted at Thermo Fisher Scientific's Custom Services facility (Madison, WI). A single lot of human HepaRG cells (Thermo Fisher Scientific, Frederick, MD) was used for the cell culture experiments. 96-well format collagen type I coated plates of human HepaRG cells were prepared using established methods. Briefly, cryopreserved HepaRG cells were thawed, plated at a density of approximately 100,000 cells/well in HepaRG Thaw, Plate, and General Purpose media (HPRG770, Thermo Fisher Scientific), and incubated for 48 hours. 0.5% DMSO was selected as vehicle control to balance the requisite need of DMSO in HepaRG cultures to maintain differentiation (for example, baseline metabolism, proportions of hepatocytes vs. cholangiocytes), while enabling further hepatic receptor pathway activation (for example, PXR and CAR) in response to chemical exposure. 48 hours after plating, the culture medium was replaced with HepaRG Serum-Free Incudtion Media. Cells were exposed to each test chemical in duplicate and maintained in CO2 incubators for another 48 hours. Chemical plates were thawed to room temperature and 200x concentrations of treatment groups were prepared. 8-point conentration-reponse curves were made with the highest exposure at 100 uM, followed by half-log dilutions, all in 0.5% DMSO. Each test plate contained variouse controls, induction positive controls (1mM phenobarbital), cytotoxicity positive controls ([…] aflatoxin B1), vehicle controls (0.5% DMSO), and total lysis controls (0.5% DMSO). Cell morphology images were taken using an Essen IncuCyte FLR automated microscope, with six 96-well plates imaged in about 24 minutes. Images were captured and exported and JPEG files. Spent culture media was transfered to black-well plates for the LDH assay, and remaining media was sorted at -80 C for later use. Cells were treated with RLT buffer and frozen until shipped for gene expression analysis. Total RNA was isolated from the cell suspension in 75 uL of Buffer RLT (Qiagen, Germantown, MD 20874) by Quintiles/Expression Analysis (Durham, NC) using a custom isolation procedure. Total RNA from each plate well was transferred to a preamplification plate. Fluidigm's 96.96 Dynamic ArrayTM (Fluidigm, Amsterdam, the Netherlands) technology was used for gene expression analyses by quantitative reverse transcription polymerase chain reaction (qRT-PCR, performed by Quintiles/Expression Analysis, Durham, NC)89. Standard TaqManTM Assays (Applied Biosystems/ThermoFisher Scientific, Foster City, CA) were used to assess the expression of 93 genes selected based on their selectivity and sensitivity to important hepatic receptors known to be modulated by environmental chemicals; importance in human hepatocyte functionality; and hepatotoxicity. […]", "values": [{"smiles": "O=[Si]=O", "outcome": "inactive"}, {"smiles": "Cc1cn([C@H]2C=C[C@@H](CO)O2)c(=O)[nH]c1=O", "outcome": "inactive"}, {"smiles": "CC(=O)OCC(COC(C)=O)OC(C)=O", "outcome": "inactive"}, {"smiles": "CCN(CC)CCOc1ccc(C(=C(Cl)c2ccccc2)c2ccccc2)cc1", "outcome": "inactive"}, {"smiles": "CCCCC(CC)CO", "note": "(stereo not given)", "outcome": "inactive"}, {"smiles": "CN(C)CCCN1c2ccccc2Sc2ccc(Cl)cc21", "AC50": "94.5 µM (active)"}, {"smiles": "COC(=O)CCC(=O)OC", "outcome": "inactive"}, {"smiles": "CCCCC(CC)COP(=O)(OCC(CC)CCCC)OCC(CC)CCCC", "note": "(stereo not given)", "outcome": "inactive"}, {"smiles": "C#CC(O)C(CC)CCCC", "note": "(stereo not given)", "outcome": "inactive"}, {"smiles": "Nc1nc(Cl)nc2c1ncn2[C@H]1C[C@H](O)[C@@H](CO)O1", "outcome": "inactive"}, {"smiles": "Cc1ccc(-c2cc(C(F)(F)F)nn2-c2ccc(S(N)(=O)=O)cc2)cc1", "outcome": "inactive"}, {"smiles": "CCCCCCCCCCCCCCCCO", "outcome": "inactive"}, {"smiles": "O=NO", "outcome": "inactive"}, {"smiles": "O=C(Oc1ccccc1)c1cccc(C(=O)Oc2ccccc2)c1", "outcome": "inactive"}, {"smiles": "C=CCCCCCCCCCCCC", "outcome": "inactive"}, {"smiles": "COC(=O)CCCC(=O)OC", "outcome": "inactive"}, {"smiles": "O=Cc1ccccc1C=O", "outcome": "inactive"}, {"smiles": "CC(C)(C)c1ccccc1", "outcome": "inactive"}, {"smiles": "CCCCCCC(C=O)=Cc1ccccc1", "outcome": "inactive"}, {"smiles": "O=C(N[C@@H](c1ccccc1)[C@@H]1CCCCN1)c1cccc(C(F)(F)F)c1Cl", "AC50": "82.8 µM (active)"}, {"smiles": "C/C=C/C=C/C(=O)O", "outcome": "inactive"}, {"smiles": "CC(=O)[C@@]1(O)CC[C@H]2[C@@H]3CCC4=CC(=O)CC[C@]4(C)[C@H]3CC[C@@]21C", "outcome": "inactive"}, {"smiles": "NC=O", "outcome": "inactive"}, {"smiles": "N[C@@H](Cc1c[nH]c2ccccc12)C(=O)O", "outcome": "inactive"}, {"smiles": "CN(C)C(=O)NC1(c2ccccc2)CCN(CC[C@@]2(c3ccc(F)c(F)c3)CN(C(=O)c3ccccc3)CCO2)CC1", "outcome": "inactive"}, {"smiles": "CC1=C(C)S(=O)(=O)CCS1(=O)=O", "outcome": "inactive"}, {"smiles": "CCCC[C@H]1CN(CC2CCOCC2)C(=O)OC12CCN(C1(C)CCN(C(=O)c3c(C)ncnc3C)CC1)CC2", "outcome": "inactive"}, {"smiles": "Cn1cnc2c1c(=O)[nH]c(=O)n2C", "outcome": "inactive"}, {"smiles": "CSc1ccc(Oc2ccc(S(N)(=O)=O)cc2CN(C)C)cc1C", "outcome": "inactive"}, {"smiles": "C/C=C/c1ccc(OC)cc1", "outcome": "inactive"}, {"smiles": "CCc1cc(C2=C(C(=O)O)N(c3ccccc3C(F)(F)F)S(=O)(=O)c3ccccc32)cc2c1OCO2", "outcome": "inactive"}, {"smiles": "O=C1NC(=O)C(c2ccccc2)(c2ccccc2)N1", "outcome": "inactive"}, {"smiles": "O=C(O)CC(O)(CC(=O)O)C(=O)O", "outcome": "inactive"}, {"smiles": "NC(=Nc1ccccc1)Nc1ccccc1", "outcome": "inactive"}, {"smiles": "CC(C)OC(=O)C(C)(C)Oc1ccc(C(=O)c2ccc(Cl)cc2)cc1", "outcome": "inactive"}, {"smiles": "CCCCC(CC)COC(=O)CCCCCCCC(=O)OCC(CC)CCCC", "note": "(stereo not given)", "outcome": "inactive"}, {"smiles": "CC(C)NCC(O)c1ccc(O)c(O)c1", "note": "(stereo not given)", "outcome": "inactive"}, {"smiles": "CCC(C)N(C)C(=O)c1cc2ccccc2c(-c2ccccc2Cl)n1", "note": "(stereo not given)", "outcome": "inactive"}, {"smiles": "CC1(C)C(=O)NC(=O)N1CO", "outcome": "inactive"}, {"smiles": "CCCCOC(=O)CCCCC(=O)OCCCC", "outcome": "inactive"}]}]}
